Assay results as given in the supplement of paper PMC12645437, “Orthogonal IMiD-Degron Pairs Induce Selective Protein Degradation in Cells” (ACS Chemical Biology, 2025).
Whole data set: some 8,300 sequences, median “log2 fold change of degron read counts, EGFP-low vs EGFP+ sorted cells (limma voom), compound-induced degradation” near -1.1, cut for the highest 2% near 3.2. Only a selection was taken, and the highest values are over-represented in it overall.

Target: T1, CRBN, Q96SW2
T1 chain: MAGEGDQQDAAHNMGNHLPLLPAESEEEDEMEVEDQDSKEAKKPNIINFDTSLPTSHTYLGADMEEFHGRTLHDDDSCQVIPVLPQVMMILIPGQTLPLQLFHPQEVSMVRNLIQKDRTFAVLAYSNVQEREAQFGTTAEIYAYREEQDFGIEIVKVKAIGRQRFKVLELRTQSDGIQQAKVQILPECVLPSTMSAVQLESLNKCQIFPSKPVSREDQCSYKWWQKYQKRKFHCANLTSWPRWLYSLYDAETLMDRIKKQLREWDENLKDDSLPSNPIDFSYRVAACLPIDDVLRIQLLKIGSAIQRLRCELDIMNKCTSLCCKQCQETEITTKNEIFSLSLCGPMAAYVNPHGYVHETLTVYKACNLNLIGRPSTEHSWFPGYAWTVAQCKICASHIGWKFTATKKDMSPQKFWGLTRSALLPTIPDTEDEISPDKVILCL
Assay: log2 fold change of degron read counts, EGFP-low vs EGFP+ sorted cells (limma voom), compound-induced degradation; higher = more compound-induced degradation of the degron-EGFP fusion; degrons are variants of IKZF1/3 zinc finger 2; compound dose not given here
Conditions: Jurkat, 18 h

[1] = compound: compound 19 (5-tert-butyl-thalidomide)
[2] = compound: compound 22 (5-morpholino-thalidomide)
[3] = compound: compound 33 (diphenyl IMiD analogue)
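Further: pooled lentiviral library of zinc finger degron-EGFP fusions in mCherry-positive Jurkat cells, FACS-sorted after compound exposure, with degron abundance counted by next-generation sequencing.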

Sequence: FYCPQCGAHFTQKGNLLRHIKL [46F_47Y_49P_50Q_52G_53A_54H_55F_67L_, Q9UKT9]
- log2 fold change of degron read counts [1]: 0.451
- log2 fold change of degron read counts [2]: 1.45
- log2 fold change of degron read counts [3]: 1.13
- log2 fold change of degron read counts (compound: thalidomide): -0.932

Sequence: FFCPQCGAEFTQKGNLLRHIKL [46F_47F_49P_50Q_52G_53A_54E_55F_67L_, Q9UKT9]
- log2 fold change of degron read counts [1]: -0.388
- log2 fold change of degron read counts [2]: -1.02
- log2 fold change of degron read counts [3]: -0.943
- log2 fold change of degron read counts (compound: thalidomide): -1.93

Sequence: FMCPQCGAEFTQKGNLLRHIKL [46F_47M_49P_50Q_52G_53A_54E_55F_67L_, Q9UKT9]
- log2 fold change of degron read counts [1]: -2.82
- log2 fold change of degron read counts [2]: -2.55
- log2 fold change of degron read counts [3]: 0.714
- log2 fold change of degron read counts (compound: thalidomide): -1.49

Sequence: FACEICGHVFTQKGNLLRHIKL [46F_47A_49E_50I_52G_53H_54V_55F_67L_, Q9UKT9]
- log2 fold change of degron read counts [1]: -2.8
- log2 fold change of degron read counts [2]: -3.22
- log2 fold change of degron read counts [3]: -3.16
- log2 fold change of degron read counts (compound: thalidomide): -2.72

Sequence: FKCPVCGAYFTQKGNLLRHIKL [46F_47K_49P_50V_52G_53A_54Y_55F_67L_, Q9UKT9]
- log2 fold change of degron read counts [1]: -2.09
- log2 fold change of degron read counts [2]: -2.57
- log2 fold change of degron read counts [3]: -2.35
- log2 fold change of degron read counts (compound: thalidomide): -1.29

Sequence: FDCDVCGADFTQKGNLLRHIKL [46F_47D_49D_50V_52G_53A_54D_55F_67L_, Q9UKT9]
- log2 fold change of degron read counts [1]: -3.06
- log2 fold change of degron read counts [2]: -3.05
- log2 fold change of degron read counts [3]: -2.88
- log2 fold change of degron read counts (compound: thalidomide): -2.92

Sequence: FGCDVCGAVFTQKGNLLRHIKL [46F_47G_49D_50V_52G_53A_54V_55F_67L_, Q9UKT9]
- log2 fold change of degron read counts [1]: -0.0514
- log2 fold change of degron read counts [2]: -0.272
- log2 fold change of degron read counts [3]: 0.863
- log2 fold change of degron read counts (compound: thalidomide): -1.24

Sequence: FICNQCGADFTQKGNLLRHIKL [46F_47I_49N_50Q_52G_53A_54D_55F_67L_, Q9UKT9]
- log2 fold change of degron read counts [1]: -3.68
- log2 fold change of degron read counts [2]: -3.02
- log2 fold change of degron read counts [3]: -3.36
- log2 fold change of degron read counts (compound: thalidomide): -3.07

Sequence: FHCEVCGAKFTQKGNLLRHIKL [46F_47H_49E_50V_52G_53A_54K_55F_67L_, Q9UKT9]
- log2 fold change of degron read counts [1]: 2.92
- log2 fold change of degron read counts [2]: 1.93
- log2 fold change of degron read counts [3]: -0.596
- log2 fold change of degron read counts (compound: thalidomide): 0.387

Sequence: FYCEVCGAKFTQKGNLLRHIKL [46F_47Y_49E_50V_52G_53A_54K_55F_67L_, Q9UKT9]
- log2 fold change of degron read counts [1]: 3.48
- log2 fold change of degron read counts [2]: 3.66
- log2 fold change of degron read counts [3]: 1.65
- log2 fold change of degron read counts (compound: thalidomide): 1.54

Sequence: FFCEVCGAKFTQKGNLLRHIKL [46F_47F_49E_50V_52G_53A_54K_55F_67L_, Q9UKT9]
- log2 fold change of degron read counts [1]: 3.53
- log2 fold change of degron read counts [2]: 3.42
- log2 fold change of degron read counts [3]: 1.26
- log2 fold change of degron read counts (compound: thalidomide): 1.64

Sequence: FVCEVCGAKFTQKGNLLRHIKL [46F_47V_49E_50V_52G_53A_54K_55F_67L_, Q9UKT9]
- log2 fold change of degron read counts [1]: 0.611
- log2 fold change of degron read counts [2]: 1.89
- log2 fold change of degron read counts [3]: 0.0419
- log2 fold change of degron read counts (compound: thalidomide): 2.73

Sequence: FCCEVCGAKFTQKGNLLRHIKL [46F_47C_49E_50V_52G_53A_54K_55F_67L_, Q9UKT9]
- log2 fold change of degron read counts [1]: 3.23
- log2 fold change of degron read counts [2]: 2.43
- log2 fold change of degron read counts [3]: -0.571
- log2 fold change of degron read counts (compound: thalidomide): 2.71

Sequence: FNCEVCGAKFTQKGNLLRHIKL [46F_47N_49E_50V_52G_53A_54K_55F_67L_, Q9UKT9]
- log2 fold change of degron read counts [1]: 1.99
- log2 fold change of degron read counts [2]: 0.318
- log2 fold change of degron read counts [3]: -2.12
- log2 fold change of degron read counts (compound: thalidomide): 0.139

Sequence: FNCSVCGHVFTQKGNLLRHIKL [46F_47N_49S_50V_52G_53H_54V_55F_67L_, Q9UKT9]
- log2 fold change of degron read counts [1]: -2.33
- log2 fold change of degron read counts [2]: -2.79
- log2 fold change of degron read counts [3]: -2.91
- log2 fold change of degron read counts (compound: thalidomide): -2.16

Sequence: FGCDICGALFTQKGNLLRHIKL [46F_47G_49D_50I_52G_53A_54L_55F_67L_, Q9UKT9]
- log2 fold change of degron read counts [1]: 0.711
- log2 fold change of degron read counts [2]: -0.455
- log2 fold change of degron read counts [3]: 0.626
- log2 fold change of degron read counts (compound: thalidomide): -1.25

Sequence: FECPICGREFTQKGNLLRHIKL [46F_47E_49P_50I_52G_53R_54E_55F_67L_, Q9UKT9]
- log2 fold change of degron read counts [1]: -3.21
- log2 fold change of degron read counts [2]: -2.49
- log2 fold change of degron read counts [3]: -0.551
- log2 fold change of degron read counts (compound: thalidomide): 0.22

Sequence: FFCDVCGAMFTQKGNLLRHIKL [46F_47F_49D_50V_52G_53A_54M_55F_67L_, Q9UKT9]
- log2 fold change of degron read counts [1]: 1.26
- log2 fold change of degron read counts [2]: 0.949
- log2 fold change of degron read counts [3]: -0.289
- log2 fold change of degron read counts (compound: thalidomide): -2.16

Sequence: LCCPICGFECTQKGNLLRHIKL [46L_47C_49P_50I_52G_53F_54E_55C_67L_, Q9UKT9]
- log2 fold change of degron read counts [1]: 0.863
- log2 fold change of degron read counts [2]: 1.38
- log2 fold change of degron read counts [3]: 1.36
- log2 fold change of degron read counts (compound: thalidomide): 2.2

Sequence: LWCEICGFCCTQKGNLLRHIKL [46L_47W_49E_50I_52G_53F_54C_55C_67L_, Q9UKT9]
- log2 fold change of degron read counts [1]: 2.9
- log2 fold change of degron read counts [2]: 3.31
- log2 fold change of degron read counts [3]: 2.14
- log2 fold change of degron read counts (compound: thalidomide): 0.752

Sequence: LNCEICGFCCTQKGNLLRHIKL [46L_47N_49E_50I_52G_53F_54C_55C_67L_, Q9UKT9]
- log2 fold change of degron read counts [1]: 0.295
- log2 fold change of degron read counts [2]: -0.862
- log2 fold change of degron read counts [3]: -1.01
- log2 fold change of degron read counts (compound: thalidomide): -0.716

Sequence: LACEICGFCCTQKGNLLRHIKL [46L_47A_49E_50I_52G_53F_54C_55C_67L_, Q9UKT9]
- log2 fold change of degron read counts [1]: 2.01
- log2 fold change of degron read counts [2]: 0.96
- log2 fold change of degron read counts [3]: -0.0283
- log2 fold change of degron read counts (compound: thalidomide): -0.106

Sequence: LCCEICGFCCTQKGNLLRHIKL [46L_47C_49E_50I_52G_53F_54C_55C_67L_, Q9UKT9]
- log2 fold change of degron read counts [1]: 0.944
- log2 fold change of degron read counts [2]: 0.646
- log2 fold change of degron read counts [3]: 1.13
- log2 fold change of degron read counts (compound: thalidomide): 1.21

Sequence: LDCEICGFCCTQKGNLLRHIKL [46L_47D_49E_50I_52G_53F_54C_55C_67L_, Q9UKT9]
- log2 fold change of degron read counts [1]: -1.71
- log2 fold change of degron read counts [2]: -2.74
- log2 fold change of degron read counts [3]: -1.75
- log2 fold change of degron read counts (compound: thalidomide): -1.36

Sequence: LFCEICGFCCTQKGNLLRHIKL [46L_47F_49E_50I_52G_53F_54C_55C_67L_, Q9UKT9]
- log2 fold change of degron read counts [1]: 3.37
- log2 fold change of degron read counts [2]: 3.39
- log2 fold change of degron read counts [3]: 2.01
- log2 fold change of degron read counts (compound: thalidomide): 1.32

Sequence: LYCEICGFCCTQKGNLLRHIKL [46L_47Y_49E_50I_52G_53F_54C_55C_67L_, Q9UKT9]
- log2 fold change of degron read counts [1]: 3.35
- log2 fold change of degron read counts [2]: 3.28
- log2 fold change of degron read counts [3]: 3.07
- log2 fold change of degron read counts (compound: thalidomide): 1.36

Sequence: LVCEICGFCCTQKGNLLRHIKL [46L_47V_49E_50I_52G_53F_54C_55C_67L_, Q9UKT9]
- log2 fold change of degron read counts [1]: 1.06
- log2 fold change of degron read counts [2]: 1.69
- log2 fold change of degron read counts [3]: 1.86
- log2 fold change of degron read counts (compound: thalidomide): 2.44

Sequence: LSCEICGFCCTQKGNLLRHIKL [46L_47S_49E_50I_52G_53F_54C_55C_67L_, Q9UKT9]
- log2 fold change of degron read counts [1]: 1.68
- log2 fold change of degron read counts [2]: 1.58
- log2 fold change of degron read counts [3]: 0.957
- log2 fold change of degron read counts (compound: thalidomide): 0.73
